Compound activity from PubChem BioAssay.
ALDH1A1 inh: blocks purified human ALDH1A1 activity | Purified ALDH1A1, NADH fluorescence, propionaldehyde substrate | Potency, µM (highest dose often 75.3 µM), for the others: at the highest dose activity, negative = inhibition, usual class: inhibitors | actives 7.3% (n = 220,000);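 also: potency is read from the fitted curve at half-maximal effect; plate controls were no enzyme wells and a reference inhibitor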
Target sequence (P00352 whole entry, looked up): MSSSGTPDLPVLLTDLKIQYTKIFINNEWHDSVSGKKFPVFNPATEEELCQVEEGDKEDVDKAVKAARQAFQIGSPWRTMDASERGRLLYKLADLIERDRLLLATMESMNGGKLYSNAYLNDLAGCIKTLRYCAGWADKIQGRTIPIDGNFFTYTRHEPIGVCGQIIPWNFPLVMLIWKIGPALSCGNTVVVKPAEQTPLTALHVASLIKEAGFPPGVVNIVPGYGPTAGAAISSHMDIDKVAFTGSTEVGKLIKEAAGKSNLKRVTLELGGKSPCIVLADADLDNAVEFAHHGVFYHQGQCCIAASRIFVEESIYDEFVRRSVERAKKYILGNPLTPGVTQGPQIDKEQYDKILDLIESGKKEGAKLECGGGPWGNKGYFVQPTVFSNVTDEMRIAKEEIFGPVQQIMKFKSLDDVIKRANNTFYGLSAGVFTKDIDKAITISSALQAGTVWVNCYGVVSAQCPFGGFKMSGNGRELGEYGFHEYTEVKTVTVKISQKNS
HPGD block: HPGD (human) dehydrogenase inhibition | P15428 | purified HPGD, NADH fluorescence kinetic, PGE2 substrate | Potency, µM, for inactives: top-dose activity change, negative = inhibition, actives largely listed as inhibitors | actives 4.3% (n = 150,000) | AID 894; also: potency is read from the fitted curve at half-maximal effect
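20 nM HPGD preincubated 15 min at room temperature with compound in 50 mM Tris-HCl pH 8, 0.01% Tween 20. Started with 1 mM NAD+ and 30 uM prostaglandin E2; NADH fluorescence (360/450 nm) read 5 times over 30-s intervals, last minus first.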
PNC assembly inh: perinucleolar compartment assembly inhibition | PC3M PTB-GFP, PNC prevalence imaging, 16 h; stronger effect = lower value | AID 2417 | activity change (PNC), negative = inhibition, % at 10 µM | actives 3.1% (n = 140,000);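 active = readout at or below -70, meaning at least 70% loss of cells showing the perinucleolar compartment, a nuclear body marking cancer cells; inconclusive = readout between -30 and a set limit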;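 also: plate controls were DMSO wells for no effect and camptothecin positive control wells for full effect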
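Read-out is percentage of cells bearing a perinucleolar compartment, from automated 20x imaging of fixed, Hoechst-stained PC3M PTB-GFP cells. Cells were seeded 4 h, then exposed 16 h to compound (23 nl of library stock) in duplicate plates.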
* hit, by the source's call; u = inconclusive; x = not tested or not shown; [ ] = dose if it differs, or a comment. In the library only some 11% were active in any assay of this set; here they are far more common. Unless noted, calls follow the shape of the dose curve; as a rule, active = well fitted inhibition curve with a large enough effect (not every such curve was filed as active); inconclusive = small, poorly fitted or top-dose-only effect, or another doubt; inactive = no such curve, though single readings can be large or run the other way. Unless noted, % is scaled to controls: 0 for no effect and ±100 for the full control effect.

SMILES	ALDH1A1 inh	HPGD block	PNC assembly inh
COc1ccc(CCn2c(Br)nc3c2c(=O)[nH]c(=O)n3C)cc1	6.1%	12.6µM*	-82.3*
COc1ccc(CCNC(=O)c2cccnc2)cc1OC	0.9%	-8.6%	21.2
CC(=O)c1c(C)[nH]c(C2=NNC(=NCc3ccccc3)SC2)c1C	28.2µM*	x	x
CCOC(=O)/C(=C\c1ccc(OC(F)F)cc1)C1=Nn2c(nnc2-c2ccc(Cl)cc2)SC1	14.1µM*	14.1µM*	u
CN(C[C@H](Cc1ccccc1)N(C[C@H](c1ccccc1)N(CCc1ccccc1)N=O)N=O)N=O	-13.3%	x	x
O=C1COc2ccc(C(=O)CSc3nnc(Cc4cccs4)n3-c3ccc(Cl)cc3)cc2N1	u	-18.8%	69.9
CC(=O)c1c(C)nc2sc3c(=N)n(N)cnc3c2c1-c1ccc(Cl)cc1	-4.9%	-8.6%	9.8
Nn1c(Cc2cccc3ccccc23)nnc1SCCOc1ccc(F)cc1	9.0%	u	-22.7
COc1ccc(CC(=O)Nc2ncc([N+](=O)[O-])s2)cc1OC	20µM*	x	x
COC(=O)c1cccc(C23CC4(C2)[C@H](CN(CC2CCCCC2)[C@@H]4c2ccccc2)C3c2ccc(C(F)(F)F)cc2)c1 (some centres undefined)	3.0%	-9.5%	x
CN(CC(=O)NC1CCCCCCC1)S(=O)(=O)c1cnc[nH]1	7.7%	x	x
Cc1ccc(NC(=O)COc2ccccc2C(=O)Nc2ccccc2)cc1Cl	u	-17.6%	-9.6
N#CC[N+]1(Cc2ccccn2)CCCC1	-4.7%[13.5 µM]	-13.5%	x
O=C(NCc1cccnc1)c1cccnc1-c1nc2ccccc2s1	20µM*	-18.5%	63.8
COc1cc2c(cc1OC)[C@@H]1C(=O)c3ccc4c(c3O[C@@H]1CO2)C=CC(C)(C)O4	-3.4%	-10.5%	x
NC(=O)C1(N2CCCCC2)CCN(C(=O)NC2CCCCC2)CC1	-0.7%	x	u
Cc1occc1C(=O)NNC(=O)c1ccccc1F	8.5%	x	x
O=C1CC(N(Cc2ccc3c(c2)OCO3)C(=O)Nc2ccc(F)cc2)C(=O)N1c1ccccc1 (centres undefined)	2.6%	-12.2%	-17.1
CC(C)[C@H](NC(=O)c1ccc(F)cc1)C(=O)NC1=NCCS1	5.9%	x	x
COc1ccc(OC)c(NS(=O)(=O)c2ccc(SC)cc2)c1	17.8µM*	-1.0%	28.5
COc1ccc(NCC(=O)N/N=C(\C)c2cc3ccccc3o2)cc1	25.1µM*	x	x
NCc1nnn(Cc2ccccc2)c1N	-11.0%[13.5 µM]	0.7%	x
COc1ccc2c(Cl)c(C(=O)N/N=C3\CCCC(=O)C3)sc2c1	4.47µM*	x	x
COc1cccc(NC(=O)CN(C)CC(=O)Nc2ccc(C)cc2Cl)c1	11.2µM*	x	x
O=C(Nc1ccc(S(=O)(=O)Nc2ncccn2)cc1)c1ccco1	-8.0%	-13.9%	15.6
SMILES	ALDH1A1 inh	HPGD block	PNC assembly inh
CCCCN(C)CCC(=O)Nc1ccc(F)c(F)c1	3.4%	-0.2%	-3.8
CCOC(=O)c1ccc(NC(=O)CN2C(=O)C(CC)SC(CC)C2=O)cc1 (centres undefined)	u	-18.4%	28.5
COc1ccc(C)cc1-n1nnnc1SCC(=O)Nc1cc(C)on1	2µM*	-4.1%	-23.1
CCOc1ccc(-c2nnn(CC(=O)c3ccc4c(c3)OCCO4)n2)cc1	u	-24.9%	10.0
Cc1cc(S(=O)(=O)NC2CCCC2)ccc1F	-3.6%	-23.5%	24.9
Cc1ccc(C(C(=O)NC2CCCCC2)N(Cc2ccco2)C(=O)C2COc3ccccc3O2)o1 (centres undefined)	12.0%	-11.6%	11.6
C/C(=N\Nc1cccc2cccnc12)c1ccccn1	-13.9%	x	x
O=S(=O)(c1cnc(Cl)c(Br)c1)N1CCc2ccccc21	2.82µM*	x	x
Cc1ccccc1CNC(=O)c1ccccc1C	0.5%	u	-22.0
c1ccc(C[C@@H](Nc2cccnc2)c2ccccc2)cc1	8.1%[13.5 µM]	-1.1%	x
CCOC(=O)c1ccc(N2C(=O)C3CC=CCC3C2=O)cc1 (centres undefined)	-3.5%	-7.9%	60.3
CCCn1c(C)nc2c(NCCCCN3CCCC3)nc(C)nc21	-7.9%	-14.8%	x
O=C(Cn1ncc(Cl)c(Cl)c1=O)N1CCOCC1	-2.7%	x	x
O=C(CSC1=NCCS1)Nc1ccc(S(=O)(=O)NC2CCCCC2)cc1	u	15.8µM*	-1.2
CC(=O)c1cccc(N(C(=O)c2ccco2)C(C(=O)NC2CCCC2)c2ccncc2)c1 (centres undefined)	-9.4%	-15.5%	0.1
COc1ccc([N+](=O)[O-])cc1NC(=O)C(C)c1ccccc1 (centres undefined)	-6.7%	-8.1%	-22.1
